Measurements published in PubChem BioAssay AID1159580 (chemical genetic matrix, 2015).
Hit rate of the full screen: of about 5,500 compounds, about 2,000 (36%) were called active. Not shown: some 18% with an inconclusive outcome. Cut-off read from the data, not from the text of the source: active = normalized growth mostly below about 0.91 (no sharp cut-off); inconclusive = no clear call, values can overlap the other calls; inactive = mostly above about 0.92. Some of the results follow.

Experiment: chemical genetic growth profiling, strain panel (AID 1159580);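 note: tested at 20 µM; growth read once vehicle control cultures reached saturation at 30 °C; 1 = growth at the plate median or of vehicle wells; lower values mean less growth of the strain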
Conditions: growth OD

Measured: normalized growth

CN(C)CC/C=C1/c2ccccc2COc2ccccc21
inactive: S. cerevisiae deletion strains, locus YKL068W, hits give low values 1.02 | S. cerevisiae deletion strains, locus YKL085W, strain MDH1 (second series), hits give low values 1 | S. cerevisiae deletion strains, locus YKL085W, strain MDH1, hits give low values 1 | S. cerevisiae deletion strains, locus YKL160W, strain elf1, hits give low values 1.01 | S. cerevisiae deletion strains, locus YKL190W, strain CNB1, hits give low values 1.02 | S. cerevisiae deletion strains, locus YKR001C, strain vps1, hits give low values 1 | S. cerevisiae deletion strains, locus YKR026C, strain gcn3, hits give low values 1.03 | S. cerevisiae deletion strains, locus YKR091W, strain srl3, hits give low values 1.02 | S. cerevisiae deletion strains, locus YLL001W, strain dnm1, hits give low values 1.01 | S. cerevisiae deletion strains, locus YLL026W, hits give low values 1.02 | S. cerevisiae deletion strains, locus YLL041C, strain sdh2, hits give low values 1.03 | S. cerevisiae deletion strains, locus YLR027C, strain aat2, hits give low values 1.02 | S. cerevisiae deletion strains, locus YLR039C, strain RIC1, hits give low values 1.15 | S. cerevisiae deletion strains, locus YLR058C, strain SHM2, hits give low values 1.01 | S. cerevisiae deletion strains, locus YLR102C, strain apc9, hits give low values 1.01 | S. cerevisiae deletion strains, locus YLR113W, strain HOG1, hits give low values 1.09 | S. cerevisiae deletion strains, locus YLR221C, strain rsa3, hits give low values 1.01 | S. cerevisiae deletion strains, locus YLR258W, strain gsy2, hits give low values 1.02 | S. cerevisiae deletion strains, locus YLR262C, strain YPT6 (second series), hits give low values 1.09 | S. cerevisiae deletion strains, locus YLR262C, strain YPT6, hits give low values 1.14 | S. cerevisiae deletion strains, locus YLR268W, strain sec22, hits give low values 1.02 | S. cerevisiae deletion strains, locus YLR320W, strain mms22, hits give low values 1.01 | S. cerevisiae deletion strains, locus YLR330W, strain CHS5, hits give low values 1.01 | S. cerevisiae deletion strains, locus YLR342W, strain FKS1 (second series), hits give low values 1 | S. cerevisiae deletion strains, locus YLR342W, strain FKS1, hits give low values 1.01 | S. cerevisiae deletion strains, locus YLR357W, strain rsc2, hits give low values 1.02 | S. cerevisiae deletion strains, locus YLR370C, strain arc18, hits give low values 1.02 | S. cerevisiae deletion strains, locus YLR371W, strain rom2, hits give low values 1.01 | S. cerevisiae deletion strains, locus YLR384C, strain iki3, hits give low values 1.03 | S. cerevisiae deletion strains, locus YLR418C, strain cdc73, hits give low values 0.996 | S. cerevisiae deletion strains, locus YML016C, strain PPZ1, hits give low values 1 | S. cerevisiae deletion strains, locus YML032C, strain rad52, hits give low values 1.02 | S. cerevisiae deletion strains, locus YML120C, strain ndi1, hits give low values 1.04 | S. cerevisiae deletion strains, locus YML124C, strain tub3, hits give low values 1.02 | S. cerevisiae deletion strains, locus YMR058W, strain fet3, hits give low values 1.01 | S. cerevisiae deletion strains, locus YMR078C, strain ctf18, hits give low values 1.03 | S. cerevisiae deletion strains, locus YMR125W, strain sto1, hits give low values 1.02 | S. cerevisiae deletion strains, locus YMR129W, hits give low values 1.02 | S. cerevisiae deletion strains, locus YMR205C, strain PFK2, hits give low values 1.04 | S. cerevisiae deletion strains, locus YMR223W, strain ubp8, hits give low values 1.03 | S. cerevisiae deletion strains, locus YMR231W, strain pep5, hits give low values 1.03 | S. cerevisiae deletion strains, locus YMR263W, strain SAP30, hits give low values 1 | S. cerevisiae deletion strains, locus YMR307W, strain GAS1, hits give low values 1.05 | S. cerevisiae deletion strains, locus YNL067W, strain RPL9B, hits give low values 1.01 | S. cerevisiae deletion strains, locus YNL071W, strain lat1, hits give low values 1.02 | S. cerevisiae deletion strains, locus YNL128W, strain TEP1, hits give low values 1.01 | S. cerevisiae deletion strains, locus YNL153C, strain GIM3, hits give low values 0.997 | S. cerevisiae deletion strains, locus YNL183C, strain NPR1, hits give low values 0.989 | S. cerevisiae deletion strains, locus YNL209W, strain ssb2, hits give low values 0.985 | S. cerevisiae deletion strains, locus YNL233W, strain BNI4, hits give low values 1.01 | S. cerevisiae deletion strains, locus YNL248C, strain rpa49, hits give low values 1.01 | S. cerevisiae deletion strains, locus YNL250W, strain rad50, hits give low values 1.04 | S. cerevisiae deletion strains, locus YNL271C, strain bni1, hits give low values 1.01 | S. cerevisiae deletion strains, locus YNL298W, strain CLA4, hits give low values 1.02 | S. cerevisiae deletion strains, locus YNL307C, strain MCK1, hits give low values 1.03 | S. cerevisiae deletion strains, locus YNL322C, strain KRE1 (second series), hits give low values 1.02 | S. cerevisiae deletion strains, locus YNL322C, strain KRE1, hits give low values 1.02 | S. cerevisiae deletion strains, locus YNR049C, strain mso1, hits give low values 1.02 | S. cerevisiae deletion strains, locus YNR052C, strain pop2, hits give low values 1.02 | S. cerevisiae deletion strains, locus YOL006C, strain TOP1, hits give low values 0.974 | S. cerevisiae deletion strains, locus YOL012C, strain htz1 1.18 | S. cerevisiae deletion strains, locus YOL147C, strain pex11, hits give low values 1.01 | S. cerevisiae deletion strains, locus YOR001W, strain rrp6, hits give low values 1.02 | S. cerevisiae deletion strains, locus YOR061W, strain CKA2, hits give low values 1 | S. cerevisiae deletion strains, locus YOR069W, strain VPS5, hits give low values 1.01 | S. cerevisiae deletion strains, locus YOR070C, strain gyp1, hits give low values 1.02 | S. cerevisiae deletion strains, locus YOR080W, strain dia2, hits give low values 1.03 | S. cerevisiae deletion strains, locus YOR083W, strain WHI5, hits give low values 0.99 | S. cerevisiae deletion strains, locus YOR106W, strain vam3, hits give low values 1.02 | S. cerevisiae deletion strains, locus YOR136W, strain idh2, hits give low values 1.03 | S. cerevisiae deletion strains, locus YOR144C, strain elg1, hits give low values 1.01 | S. cerevisiae deletion strains, locus YOR184W, strain ser1, hits give low values 1.05 | S. cerevisiae deletion strains, locus YOR231W, strain MKK1, hits give low values 1.07 | S. cerevisiae deletion strains, locus YOR265W, strain rbl2, hits give low values 1.03 | S. cerevisiae deletion strains, locus YOR270C, strain vph1, hits give low values 1.02 | S. cerevisiae deletion strains, locus YOR290C, strain snf2, hits give low values 1.01 | S. cerevisiae deletion strains, locus YOR316C, strain cot1, hits give low values 1.01 | S. cerevisiae deletion strains, locus YPL051W, strain arl3, hits give low values 1.01 | S. cerevisiae deletion strains, locus YPL055C, strain LGE1, hits give low values 0.981 | S. cerevisiae deletion strains, locus YPL078C, strain atp4, hits give low values 1.02 | S. cerevisiae deletion strains, locus YPL106C, strain sse1, hits give low values 1.02 | S. cerevisiae deletion strains, locus YPL240C, strain hsp82, hits give low values 1.02 | S. cerevisiae deletion strains, locus YPL241C, strain CIN2, hits give low values 1.01 | S. cerevisiae deletion strains, locus YPL256C, strain CLN2, hits give low values 1.04 | S. cerevisiae deletion strains, locus YPR119W, strain clb2, hits give low values 1.01 | S. cerevisiae deletion strains, locus YPR141C, strain kar3, hits give low values 1.01 | S. cerevisiae deletion strains, locus YPR163C, strain tif3, hits give low values 1.01 | S. cerevisiae deletion strains, locus YPR167C, strain met16, hits give low values 1.02 | S. cerevisiae deletion strains, strain wtn01, hits give low values 1.03 | S. cerevisiae strains, strain wild type, hits give low values 1.01
